# Results reported in PubChem BioAssay (Tox21).
# Inconclusive results are not listed. The source made the active and inactive calls. Calls follow the shape of the dose curve; as a rule, active = well fitted activation curve with a large enough effect in the repeat runs; inconclusive = weak or mixed curves; inactive = flat fitted curve, though single readings scatter.
# Test: A CellTox Green Cytotoxicity Assay to monitor cytotoxicity in HEK293 cells - 32 hour (AID 1224881); also: nearly all actives have a fitted effect of over 40% in size; also: potency is read from the fitted curve at half-maximal effect
# Conditions: CellTox Green fluorescence; series mostly up to 76.8 µM; cytotoxicity increase: at the top concentration
# Summary of the method: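 Nonlytic real-time cytotoxicity: HEK293 + CellTox Green reagent plated, 5 h preincubation, pintool compound addition (23 nL in DMSO), 37 C for 40 h, fluorescence measured at successive time points.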
# % is scaled to controls: 0 for no effect and ±100 for the full control effect.
Compound,cytotoxicity increase,Potency
CC1(C)S[C@@H]2[C@H](N=CN3CCCCCC3)C(=O)N2[C@H]1C(=O)O,-1.55% [at 35.3 µM] (inactive),
COC(=O)C1CC(=O)C(C(=O)OC)CC1=O (centres undefined),0.949% [at 6.97 µM] (inactive),
CCCCCCCC/C=C\CCCCCCCC(=O)OCCCC,-35.2% [at 15.8 µM] (inactive),
CCc1ccc(C=O)cc1,7.09% (inactive),
CC(C)CC(C)CC(C)CC(C)COC(=O)c1ccccc1C(=O)OCC(C)CC(C)CC(C)CC(C)C (centres undefined),-3.23% (inactive),
CC1=CCC(C(C)C)=CC1,-1.53% (inactive),
CCCC/C=C/C=C\C=O,-6.31% (inactive),
CCOC(=O)CC(=O)c1ccccc1,-3.82% (inactive),
CCCCCCCCOS(=O)(=O)O,-2.25% (inactive),
CC(=C(CCOC(=O)C(C)C)SSC(CCOC(=O)C(C)C)=C(C)N(C=O)Cc1cnc(C)nc1N)N(C=O)Cc1cnc(C)nc1N,0.228% [at 35.3 µM] (inactive),
CC(=O)/C=C/C1C(C)=CCC(C)C1(C)C (centres undefined),-0.934% (inactive),
C[C@H](N)[C@H](O)c1cccc(O)c1,-10.7% [at 35.3 µM] (inactive),
BrCCCCCBr,-14.9% (inactive),
CCCCCCCCSCC,-1.55% (inactive),
Cc1cccc2nccnc12,,24.5 µM (active)
CNS(=O)(=O)CCc1ccc2[nH]cc(C3CCN(C)CC3)c2c1,-8.99% [at 35.3 µM] (inactive),
C[C@@H]1O[C@@H](O[C@@H]2[C@@H](O)[C@H](OCCc3ccc(O)c(O)c3)O[C@H](CO[C@@H]3O[C@H](CO)[C@@H](O)[C@H](O)[C@H]3O)[C@H]2OC(=O)/C=C/c2ccc(O)c(O)c2)[C@H](O)[C@H](O)[C@H]1O,-21.6% (inactive),
CN(CCOc1ccc(NS(C)(=O)=O)cc1)CCc1ccc(NS(C)(=O)=O)cc1,-2.09% [at 35.3 µM] (inactive),

Compound,cytotoxicity increase,Potency
Nc1ccc(S(=O)(=O)Nc2ccc(Cl)nn2)cc1,16% [at 35.3 µM] (inactive),
O=C1c2ccccc2C(=O)N1CCl,-3.15% (inactive),
O=C1CC(c2ccc(Cl)cc2)CC(=O)N1,-2.53% [at 35.3 µM] (inactive),
CN1CCN(CC(=O)N2c3ccccc3C(=O)Nc3cccnc32)CC1,-2.73% [at 6.97 µM] (inactive),
O=C(Nc1ccc(Cl)c(Cl)c1)C1CC1,-2.25% [at 35.3 µM] (inactive),
On1nnc2ccccc21,7.15% (inactive),
CCCOC(=O)C(C)O (centres undefined),-11.4% (inactive),
CCC(C)NC(N)=O (centres undefined),-0.641% (inactive),
CC(C)N(c1ccccc1)C(C)C,-8.94% (inactive),
OCCC(F)(F)C(F)(F)C(F)(F)C(F)(F)C(F)(F)C(F)(F)C(F)(F)C(F)(F)F,1.44% (inactive),
CC(C)=CCOC(=O)c1ccccc1,14.7% (inactive),
CC(=O)NCc1c(I)c(NC(C)=O)c(I)c(C(=O)O)c1I,-0.968% [at 35.3 µM] (inactive),
COC(=O)[C@@H]1[C@H]2C[C@H]3c4[nH]c5ccccc5c4CCN3C[C@@H]2CC[C@@H]1O,-19.5% [at 35.3 µM] (inactive),
CC(=O)OC(C)OC(=O)C(C)c1ccc(-c2ccccc2)c(F)c1 (centres undefined),-8.08% [at 35.3 µM] (inactive),
COc1ccc(S(=O)(=O)N2c3ccc(Cl)cc3[C@@](O)(c3ccccc3Cl)[C@H]2C(=O)N2CCC[C@@H]2C(N)=O)cc1OC,4.08% [at 35.3 µM] (inactive),
CC(COC(C)(C)C)OCCCO (centres undefined),-6.66% (inactive),
NS(=O)(=O)c1cc2c(cc1Cl)CN(C1CCCCC1)C2=O,-3.18% [at 35.3 µM] (inactive),
CC(=O)NCCCCCC(=O)O,-0.423% [at 35.3 µM] (inactive),

# Test: A CellTox Green Cytotoxicity Assay to monitor cytotoxicity in HepG2 cells - 0 hour (AID 1224882); also: nearly all actives have a fitted effect of over 35% in size
# Conditions: CellTox Green fluorescence; series mostly up to 76.8 µM; cytotoxicity: at the top concentration
# Summary of the method: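 Read-out is fluorescence of a cyanine dye excluded from live cells that stains DNA of dead HepG2 cells, with signal proportional to cytotoxicity. Plates were read at 0, 8, 16, 24, 32 and 40 h after compound addition.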
row,Compound,cytotoxicity
1,CC1(C)S[C@@H]2[C@H](N=CN3CCCCCC3)C(=O)N2[C@H]1C(=O)O,0.0365% [at 35.3 µM] (inactive)
2,COC(=O)C1CC(=O)C(C(=O)OC)CC1=O (centres undefined),-5.98% [at 6.97 µM] (inactive)
3,CCCCCCCC/C=C\CCCCCCCC(=O)OCCCC,-2.01% [at 15.8 µM] (inactive)
4,CC(C)CC(C)CC(C)CC(C)COC(=O)c1ccccc1C(=O)OCC(C)CC(C)CC(C)CC(C)C (centres undefined),12.6% (inactive)
5,CC1=CCC(C(C)C)=CC1,0.895% (inactive)
6,CCCC/C=C/C=C\C=O,2.62% (inactive)
7,CCOC(=O)CC(=O)c1ccccc1,0.919% (inactive)
8,CC(=O)/C=C/C1C(C)=CCC(C)C1(C)C (centres undefined),-0.116% (inactive)
9,C[C@H](N)[C@H](O)c1cccc(O)c1,-9.04% [at 35.3 µM] (inactive)
10,CCCCCCCCSCC,2.64% (inactive)
11,Cc1cccc2nccnc12,-6.07% (inactive)
12,C[C@@H]1O[C@@H](O[C@@H]2[C@@H](O)[C@H](OCCc3ccc(O)c(O)c3)O[C@H](CO[C@@H]3O[C@H](CO)[C@@H](O)[C@H](O)[C@H]3O)[C@H]2OC(=O)/C=C/c2ccc(O)c(O)c2)[C@H](O)[C@H](O)[C@H]1O,0.55% (inactive)
13,CN(CCOc1ccc(NS(C)(=O)=O)cc1)CCc1ccc(NS(C)(=O)=O)cc1,-4.94% [at 35.3 µM] (inactive)
14,Nc1ccc(S(=O)(=O)Nc2ccc(Cl)nn2)cc1,-0.796% [at 35.3 µM] (inactive)
15,O=C1c2ccccc2C(=O)N1CCl,-0.547% (inactive)
16,O=C1CC(c2ccc(Cl)cc2)CC(=O)N1,-17.2% [at 35.3 µM] (inactive)
17,N[C@@H](CCC(=O)N[C@@H](CS)C(=O)NCC(=O)O)C(=O)O,-0.523% [at 15.8 µM] (inactive)
18,CN1CCN(CC(=O)N2c3ccccc3C(=O)Nc3cccnc32)CC1,-13.6% [at 6.97 µM] (inactive)
19,O=C(Nc1ccc(Cl)c(Cl)c1)C1CC1,-3.22% [at 35.3 µM] (inactive)
20,On1nnc2ccccc21,3.42% (inactive)
21,CCCOC(=O)C(C)O (centres undefined),-1.41% (inactive)
22,CCC(C)NC(N)=O (centres undefined),13.7% (inactive)
23,CC(C)N(c1ccccc1)C(C)C,-4.73% (inactive)
24,OCCC(F)(F)C(F)(F)C(F)(F)C(F)(F)C(F)(F)C(F)(F)C(F)(F)C(F)(F)F,2.07% (inactive)
25,COC(=O)[C@@H]1[C@H]2C[C@H]3c4[nH]c5ccccc5c4CCN3C[C@@H]2CC[C@@H]1O,-1.16% [at 35.3 µM] (inactive)
26,CC(=O)OC(C)OC(=O)C(C)c1ccc(-c2ccccc2)c(F)c1 (centres undefined),24.8% [at 35.3 µM] (inactive)
27,CC(COC(C)(C)C)OCCCO (centres undefined),-4.65% (inactive)
28,CC(=O)NCCCCCC(=O)O,0.718% [at 35.3 µM] (inactive)
